# Several values for one entry are separate records, joined by “and”; a condition that tells them apart may be missing. Equal entries are not always repeated. Results filed as inconclusive are left out. Activity calls are given as the source filed them. How the source made its calls, unless noted: active means hit-call score of the fitted dose curve at least 0.9, where 1 is the maximum; inactive means score below 0.9.
# Experiments:
# IYD (gene 389434) = experiment: CCTE_GLTED_hIYD: CCTE's human Iodotyrosine Deiodinase (xIYD) Inhibition Assay, Great Lakes Toxicology and Ecology Division (GLTED) Lab (AID 2284317; active means hit-call score of the fitted dose curve at least 0.9, where 1 is the maximum;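 further: cell-free human IYD enzyme made in baculovirus insect cells; iodide freed from monoiodotyrosine measured by cerium arsenite color change at 420 nm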)
# Outline: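 Absorbance change at 420 nm from the iodide-catalysed cerium-arsenic reaction reports free iodide released by human IYD from monoiodotyrosine. Enzyme, substrate and chemical are incubated 3 h; loss of signal is fitted relative to DMSO baseline.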
# TTR (gene 7276) = experiment: CCTE_GLTED_hTTR_0.5uM: CCTE's human Transthyretin (hTTR) Inhibition Assay, with 0.5uM TTR, Great Lakes Toxicology and Ecology Division (GLTED) Lab (AID 2284320)
# Outline: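 Cell-free displacement assay in which human TTR at 0.5 uM was incubated with test chemical for 2 h. Displacement of the ANSA probe was read by fluorescence at 380 nm excitation/475 nm emission. Loss of signal was fitted in the positive direction versus DMSO.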
# [1] = CCTE_Mundy_HCI_iCellGluta_NOG_NeuriteLength: CCTE's Neurite Outgrowth Assay in iCellGluta cells for Neurite Length, Mundy Lab (AID 2284318; active means hit-call score of the fitted dose curve at least 0.9, where 1 is the maximum)
# Outline: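 Automated high-content imaging of betaIII-tubulin (Alexa Fluor-488) and Hoechst-stained cells gave neurite length, normalized to the DMSO baseline.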
# [2] = CCTE_Deisenroth_5AR_NBTE_donor: CCTE's 5alpha-reductase NanoBRET Target Engagement Assay […], Deisenroth Lab (AID 2284319); conditions: actives raise or lower the signal
# Outline: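 SRD5A2-NanoLuc, HEK293T, 20 h expression. Chemical 10 nM - 29.9 uM, 8 conc, duplicate; 3 h preincubation + 2 h testosterone tracer. Nano-Glo substrate plus extracellular NanoLuc inhibitor; donor lum 460 nm. DMSO baseline, bidirectional fit.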
# [3] = CCTE_Deisenroth_5AR_NBTE_acceptor: CCTE's 5alpha-reductase NanoBRET Target Engagement Assay - Autofluorescence Screen, Deisenroth Lab (AID 2284321); conditions: actives raise or lower the signal;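 further: compound fluorescence in the acceptor channel under 460 nm excitation flags autofluorescence artifacts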
# Outline: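 Using three independent plate-reader runs, nominal 100 uM chemicals were checked for intrinsic fluorescence (ex 460 nm). DMSO defined the baseline for bidirectional fitting.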
# SRD5A2 (gene 6716) = experiment: CCTE_Deisenroth_5AR_NBTE_ratio: CCTE's 5alpha-reductase NanoBRET Target Engagement Assay - Ratio, Deisenroth Lab (AID 2284322); conditions: actives raise or lower the signal
# Outline: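 HEK293T transiently expressing SRD5A2-NanoLuc; cells exposed to chemical (8-point, 10 nM - 29.9 uM) for 5 h total, testosterone tracer added for final 2 h. NanoBRET acceptor/donor ratio (650/460 nm), bidirectional fit vs DMSO.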
# [4] = IUF_NPC2-5_cytotoxicity_120hr: Cytotoxicity Assessment at 120 hours in the Leibniz Research Institute for Environmental Medicine (IUF) Neural Progenitor Cell Migration and Differentiation Assay (NPC2-5) (AID 2284307; active means hit-call score of the fitted dose curve at least 0.9, where 1 is the maximum;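 on AC50: LDH released into supernatant as membrane damage marker via resorufin fluorescence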)
# Outline: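 Membrane-integrity loss is quantified by LDH in supernatant after five days of exposure of migrating, differentiating human fetal NPC spheres; seven serially diluted concentrations are tested with DMSO kept at or below 0.1%.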
# [5] = IUF_NPC2-5_cell_number_120hr: Cell Number Assessment at 120 hours in the Leibniz Research Institute for Environmental Medicine (IUF) Neural Progenitor Cell Migration and Differentiation Assay (NPC2-5) (AID 2284308);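 further: count of Hoechst-stained nuclei in migration zone around plated human neural progenitor spheres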
# Outline: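 Seven-point serial dilutions plus solvent control were applied to plated 0.3 mm hNPC spheres at differentiation start, with medium half-replaced at day 3. Nuclei positive for Hoechst in the migration zone were enumerated at 120 h.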
# [6] = IUF_NPC2-5_viability_120hr: Viability Assessment at 120 hours in the Leibniz Research Institute for Environmental Medicine (IUF) Neural Progenitor Cell Migration and Differentiation Assay (NPC2-5) (AID 2284312)
# Outline: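 Human fetal neural progenitor spheres (0.3 mm) plated on poly-D-lysine/laminin in N2 differentiation medium, exposed 120 h with half-medium refresh at day 3. Viability by alamar blue resazurin fluorescence; 7 concentrations, DMSO max 0.1%.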
# [7] = IUF_NPC1_cytotoxicity_72hr: Cytotoxicity Assessment at 72 hours in the Leibniz Research Institute for Environmental Medicine (IUF) Neural Progenitor Cell Proliferation Assay (NPC1) (AID 2284332; active means hit-call score of the fitted dose curve at least 0.9, where 1 is the maximum;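 further: rising LDH signal means more cytotoxicity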)
# Outline: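 Spheres of primary human neural progenitors are plated one per well on day 0 in growth-factor medium and dosed at once. After three days at 37C, supernatant LDH is measured fluorimetrically via resazurin reduction.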
# [8] = TAMU_PeakParms_SingleDonor1434_Asystole: Texas A&M University (TAMU) 1.5-hr Human Induced Pluripotent Stem Cell (iPSC)-derived Cardiomyocytes Calcium (Ca+2) Flux Assay for Cardiotoxicity: Asystole (quiescence of beating) (AID 2284328; active means hit-call score of the fitted dose curve at least 0.9, where 1 is the maximum)
# Outline: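 Donor 1434 iPSC-cardiomyocytes exposed 90 min at 37C, 5% CO2, to 0.2, 1, 10 and 100 uM in 0.5% DMSO. Ca2+ dye fluorescence gave average peak frequency; POD is EC95, a 95% beat-rate drop versus controls.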
# [9] = tested on: Brachyury (BRA) Protein Expression, Deisenroth Lab, TBXT (gene 6862); experiment: CCTE_Deisenroth_DEVTOX-GLR_legacy_Bra: (Legacy) CCTE's DevTox GLR-Endo Assay Evaluation of Brachyury (BRA) Protein Expression, Deisenroth Lab (AID 2284329)
# Outline: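 RUES2-GLR human pluripotent cells are differentiated for 48 h and receive two chemical exposures 24 h apart, at 10 concentrations from 1 nM to 200 uM. Cells are fixed, nuclei stained and imaged. Bra+ cells are those with mean Bra intensity over 5x BMAD above the pluripotent control median, expressed as a percentage of cell count, after subtracting the 0.2% DMSO control median.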
# [10] = CCTE_Deisenroth_DEVTOX-GLR_legacy_CellCount: (Legacy) Viability Assessment in CCTE's DevTox GLR-Endo Assay, Deisenroth Lab (AID 2284331); conditions: actives raise or lower the signal
# Outline: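 Viability is taken from imaged nuclei counts in fixed RUES2-GLR cultures after 48 h of differentiation under two 24 h-spaced chemical exposures, 10 concentrations from 1 nM to 200 uM, gain or loss versus DMSO baseline.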
compound,measurement,setting,value
O=C(O)C(F)(F)OC(F)(F)C(F)(F)OC(F)(F)C(F)(F)OC(F)(F)C(F)(F)C(F)(F)C(F)(F)F,AC50,IYD (gene 389434),93.2 µM (active)
same,AC50,TTR (gene 7276),1.11 µM (active)
Oc1c(Cl)cc(Cl)cc1Sc1cc(Cl)cc(Cl)c1O,AC50,IYD (gene 389434),56.9 µM (active) and 88.2 µM (active) and 100 µM (active)
Cc1cc(Cc2cc(C)cc(C(C)(C)C)c2O)c(O)c(C(C)(C)C)c1,AC50,IYD (gene 389434),24.2 µM (active)
CCCCCCCCCCCCOC(=O)c1cc(O)c(O)c(O)c1,AC50,IYD (gene 389434),22.9 µM (active)
C=CC(=O)OCCC(F)(F)C(F)(F)C(F)(F)C(F)(F)C(F)(F)C(F)(F)C(F)(F)C(F)(F)F,outcome,[1],inactive
O=C(O)CCC(F)(F)C(F)(F)C(F)(F)C(F)(F)C(F)(F)C(F)(F)F,AC50,TTR (gene 7276),3.66 µM (active)
CCCCCCCCCCCC,AC50,IYD (gene 389434),38.4 µM (active)
same,outcome,[2],inactive
same,outcome,[3],inactive
same,outcome,SRD5A2 (gene 6716),inactive
CCc1ccccc1O,outcome,[2],inactive
same,outcome,[3],inactive
same,outcome,SRD5A2 (gene 6716),inactive
CC(C)c1c(C(=O)Nc2ccccc2)c(-c2ccccc2)c(-c2ccc(F)cc2)n1CC[C@@H](O)C[C@@H](O)CC(=O)O,AC50,[4],1.75 µM (active)
same,outcome,[5],inactive
same,outcome,[6],inactive
same,AC50,[1],0.0462 µM (active)
same,outcome,[7],inactive
CC(=O)Nc1ccc(O)cc1,outcome,[4],inactive
same,outcome,[5],inactive
same,outcome,[6],inactive
same,outcome,[8],inactive
same,outcome,[9],inactive
same,outcome,[10],inactive
same,outcome,[7],inactive
CCCCCCc1ccc(N)cc1,outcome,[2],inactive
same,outcome,[3],inactive
same,AC50,SRD5A2 (gene 6716),50 µM (active)
O=C(Nc1ccc(Cl)c(Cl)c1)c1cc(Cl)cc(Cl)c1O,AC50,IYD (gene 389434),77.4 µM (active)
CCCCCCCCCCCCOS(=O)(=O)O,AC50,[2],50 µM (active)
same,AC50,[3],44.8 µM (active)
same,AC50,SRD5A2 (gene 6716),83.9 µM (active)
O=C(CC(=O)C(F)(F)C(F)(F)C(F)(F)F)c1cccs1,outcome,[1],inactive
same,AC50,TTR (gene 7276),0.193 µM (active)
O=P(O)(O)CCC(F)(F)C(F)(F)C(F)(F)C(F)(F)C(F)(F)C(F)(F)F,outcome,[1],inactive
same,AC50,TTR (gene 7276),6.47 µM (active)

# Reference: PubChem BioAssay (EPA / NIEHS)
